Among all 87,000 compounds or so, about 360 (0.41%) were called active. This is one part of a sample in which actives are shown more often than they occur. Unmarked numbers belong to inactive results. Rule as the data show it: active = cytotoxicity above about 50%; inactive = the rest.
Assay: HT1080 cell viability loss – fluorescence readout (AID 620);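 also: cells exposed to compound overnight then 4 h with Alamar Blue; 0% = vehicle DMSO and 100% = killing control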
Details: at 10 µM, active compounds read high

SMILES | cytotoxicity
COc1cc(C2C(C#N)=C(N)Oc3cc(C)oc(=O)c32)cc2c1OCO2 (configuration not stated) | -1.5%
C=CCSc1nccc(-c2nn(-c3ccc(C)cc3)ccc2=O)n1 | 44.5%
CCN(CC)C(=O)CSc1nc2sc(C)c(C)c2c(=O)[nH]1 | -6.3%
O=C1NC(c2ccccc2)C(C(=O)c2cccs2)=C1O (configuration not stated) | -9.1%
O=C(NCc1ccc2c(c1)OCO2)c1ccc(CN2CCOCC2)cc1 | -0.5%
CCCCCCCCCn1c2c(c(=N)c3c1CCC3)CCC2 | 51.6% (active)
CC(C)Nc1oc(Cc2cccc3ccccc23)nc1C#N | 4.7%
COC(=O)C1=C(C)C(c2ccc(OC)cc2OC)NC(=O)N1 (configuration not stated) | 2.9%
CCC1=Nc2cc(C(=O)NCCCOC(C)C)ccc2Sc2ccccc21 | 39.6%
CCN(Cc1ccccc1)S(=O)(=O)c1ccc(S(=O)(=O)N(Cc2ccccn2)Cc2ccco2)cc1 | 11.3%
CCn1c(SCC(=O)c2ccc(NS(=O)(=O)c3ccccc3)cc2)nnc1-c1cccs1 | -0.1%
Cc1ccc(OCc2nn3c(-c4n[nH]c5c4CCC5)nnc3s2)cc1 | 3.7%
CCCCCCCCCCn1c2c(c(=N)c3c1CCC3)CCC2 | 38.3%
Cn1cnnc1SCC(=O)Nc1ccccc1 | 5.5%
COc1ccccc1C(=O)N1CCN(c2cccc(Cl)c2)CC1 | 53% (active)
Cc1cc(=O)oc2cc(OCC3CC(c4ccccc4)=NO3)ccc12 (configuration not stated) | 8.1%
CCc1ccc(NC(=O)c2ccccc2NC(=O)C2CCCO2)cc1 (configuration not stated) | -5.7%
CCOC(=O)c1c(C)oc2c(F)c(F)c(F)c(F)c2c1=O | 96.5% (active)
CCOc1ccc(/C=C2/SC(=S)N(n3c(C)ccc3C)C2=O)cc1 | -16.1%
O=S(=O)(c1ccc2c(c1)C(=NO)c1cc(S(=O)(=O)N3CCCCC3)ccc1-2)N1CCCCC1 | 102% (active)
O=S(=O)(Nc1cccc2ncccc12)c1cccs1 | 85% (active)
Cc1nnc(SCCn2c(N3CCN(C)CC3)nc3c2c(=O)[nH]c(=O)n3C)s1 | -10.1%
O=C(N/N=C/C(Br)=C\c1ccccc1)c1n[nH]c2c1CCC2 | 66.5% (active)
CC(=O)OC(C(=O)NC1CCCCC1)c1ccc(C#N)cc1 (configuration not stated) | -3.2%
CC12CCC(C(=O)N3CCN(Cc4ccccc4)CC3)(OC1=O)C2(C)C (configuration not stated) | 0.4%
CC(C)CCOc1ccc(C(=O)O)cc1 | -1.4%

SMILES | cytotoxicity
CC1(C)Cc2nc3sc4c(=O)n(CC(=O)NCc5ccco5)cnc4c3cc2CO1 | 15.9%
COC(=O)c1ccccc1NC(=O)Cn1c(-c2nonc2N)nc2ccccc21 | 32%
COC(=O)CCS(=O)(=O)c1nc(-c2ccccc2)cc(C(F)(F)F)n1 | 2.4%
COc1ccccc1Oc1ccc(S(=O)(=O)N2CCOCC2)cc1S(=O)(=O)N1CCOCC1 | -0.3%
CCN1C(=O)/C(=C/N2CCc3ccccc32)SC1=S | 5.1%
Brc1ccc(C2C3=C(Nc4ncnn42)c2ccccc2OC3c2ccncc2)cc1 (configuration not stated) | 44.4%
COc1ccc(CC(=O)c2ccccc2C(=O)O)cc1 | -0.2%
CC[C@]1(O)CC2CN(CCc3c([nH]c4ccccc34)[C@@](C(=O)OC)(c3cc4c(cc3OC)N(C=O)[C@H]3[C@@](O)(C(=O)OC)[C@H](OC(C)=O)[C@]5(CC)C=CCN6CC[C@]43[C@@H]65)C2)C1 (some centres not stated) | 65.8% (active)
CCc1ccc(C2=CC(c3cc(Br)ccc3F)n3ncnc3N2)cc1 (configuration not stated) | 44.7%
O=C(NC1=NCCS1)c1ccncc1 | -1.5%
O=C(COc1ccccc1)N1CCN(S(=O)(=O)c2ccc(Cl)cc2)CC1 | 17.2%
CC(=O)N1C(=O)C2(C(C#N)=C(N)Oc3n[nH]c(-c4ccccn4)c32)c2ccccc21 (configuration not stated) | 6.9%
Cc1ccc2[nH]c3c(=O)n(CCCN4CCOCC4)cnc3c2c1 | -1.5%
COc1ccc2c(c1OC)C(=O)OC2Nc1ncc(Br)cc1Br (configuration not stated) | 6.2%
Cc1c(C(=O)O)[nH]c2c1C(=O)CC(c1ccc(Cl)cc1)C2 (configuration not stated) | -4.3%
COc1ccc(O)c(C(=O)c2cc(C#N)c(=O)n(CCN3CCOCC3)c2)c1 | 7%
Cc1c(NC(=O)c2ccccc2)c(=O)n(-c2ccccc2)n1C | -12.6%
Cc1ccc2[nH]c(=O)c(-c3nc4cc(C)ccn4c3NCc3ccco3)cc2c1 | -1.5%
COc1cccc(-n2nnnc2SCC(=O)NC2CCCC2)c1 | -4.7%
COc1ccc(S(=O)(=O)N2N=C(C)Oc3ccccc3C2=O)cc1 | 60.3% (active)
COc1cc(C)c(C(C)C)cc1S(=O)(=O)n1ccnc1 | -1.7%
CC(=O)N1c2ccccc2N(Cc2ccc(C)cc2C)C(=O)C1(C)C | 52.2% (active)
NC(=O)c1nsc(C(=O)N(CC(=O)NCc2ccc3c(c2)OCO3)C2CCCCC2)c1N | -0.4%
CCOC(=O)N1CCN(S(=O)(=O)c2ccc(OCC)c(C)c2)CC1 | 4.4%
CN(C)CC(C(=O)c1ccccc1)c1ccccc1 (configuration not stated) | 57.7% (active)
Cc1ccc(C(=O)c2c(C)oc3c2C(=O)C(=O)c2ccccc2-3)cc1 | -5.2%

— PubChem BioAssay AID620 (Sanford-Burnham Center for Chemical Genomics, 2007)
